Measured values from PubChem BioAssay (EPA / NIEHS).
Values joined by “and” are separate entries in the source; they are usually repeats but may differ in a detail not shown here. Equal entries are not always repeated. Some compounds were tested as several samples or in several runs, with calls that do not always agree. Active and inactive are the calls of the source. How the source made its calls: active means hit-call score of the fitted dose curve at least 0.9, where 1 is the maximum; inactive means score below 0.9.

How the values were obtained:
[1] = read-out: Interleukin-8 (IL8), CXCL8 (gene 3576); test: BSK_CASM3C_IL8: BioMAP Diversity Plus: CASM3C Assay for Interleukin-8 (IL8) Biomarker Activity (AID 2283042); details: primary human coronary artery smooth muscle cells; actives raise or lower the signal;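 further: IL-8 protein level quantified by ELISA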
[2] = read-out: Human Leukocyte Antigen - DR isotype (HLADR), HLA-DRA (gene 3122); test: BSK_CASM3C_HLADR: BioMAP Diversity Plus: CASM3C Assay for Human Leukocyte Antigen - DR isotype (HLADR) Biomarker Activity (AID 2283043); details: primary human coronary artery smooth muscle cells; actives raise or lower the signal;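 further: cell-surface HLA-DR protein level quantified by ELISA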
[3] = read-out: Macrophage colony-stimulating factor (MCSF), CSF1 (gene 1435); test: BSK_CASM3C_MCSF: BioMAP Diversity Plus: CASM3C Assay for Macrophage colony-stimulating factor (MCSF) Biomarker Activity (AID 2283044); details: primary human coronary artery smooth muscle cells; actives raise or lower the signal;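 further: M-CSF protein amount quantified by ELISA after 24 h exposure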
[4] = read-out: Low-density lipoprotein receptor (LDLR), LDLR (gene 3949); test: BSK_CASM3C_LDLR: BioMAP Diversity Plus: CASM3C Assay for Low-density lipoprotein receptor (LDLR) Biomarker Activity (AID 2283045); details: primary human coronary artery smooth muscle cells; actives raise or lower the signal;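 further: LDLR protein level on the cell surface quantified by ELISA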
[5] = read-out: Monocyte Chemoattractant Protein-1 (MCP1), CCL2 (gene 6347); test: BSK_CASM3C_MCP1: BioMAP Diversity Plus: CASM3C Assay for Monocyte Chemoattractant Protein-1 (MCP1) Biomarker Activity (AID 2283046); details: primary human coronary artery smooth muscle cells; actives raise or lower the signal;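 further: MCP-1 level quantified by ELISA 24 h after dosing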
[6] = BSK_CASM3C_Proliferation: Cell Proliferation Assessment in the BioMAP Diversity Plus: CASM3C Assay (AID 2283047); details: primary human coronary artery smooth muscle cells;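 further: sulforhodamine B total protein stain as relative cell number at 560 nm; sub-confluent cells exposed 48 h before staining; fitted both ways against DMSO so gain or loss of cell number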
[7] = read-out: Monokine induced gamma interferon (MIG), CXCL9 (gene 4283); test: BSK_CASM3C_MIG: BioMAP Diversity Plus: CASM3C Assay for Monokine induced gamma interferon (MIG) Biomarker Activity (AID 2283048); details: primary human coronary artery smooth muscle cells; actives raise or lower the signal;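 further: MIG protein level measured by ELISA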
[8] = read-out: serum amyloid A (SAA), SAA1 (gene 6288); test: BSK_CASM3C_SAA: BioMAP Diversity Plus: CASM3C Assay for serum amyloid A (SAA) Biomarker Activity (AID 2283049); details: primary human coronary artery smooth muscle cells; actives raise or lower the signal;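 further: SAA protein level quantified by ELISA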
[9] = BSK_CASM3C_SRB: Viability Assessment in the BioMAP Diversity Plus: CASM3C Assay (AID 2283050); details: primary human coronary artery smooth muscle cells;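 further: total protein by SRB staining as cytotoxicity measure in parallel cultures; cells exposed to compound for 24 h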
[10] = read-out: Thrombomodulin, THBD (gene 7056); test: BSK_CASM3C_Thrombomodulin: BioMAP Diversity Plus: CASM3C Assay for Thrombomodulin Biomarker Activity (AID 2283051); details: primary human coronary artery smooth muscle cells; actives raise or lower the signal;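 further: thrombomodulin protein level measured by ELISA 24 h after dosing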
[11] = read-out: Tissue Factor, F3 (gene 2152); test: BSK_CASM3C_TissueFactor: BioMAP Diversity Plus: CASM3C Assay for Tissue Factor Biomarker Activity (AID 2283052); details: primary human coronary artery smooth muscle cells; actives raise or lower the signal;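 further: cell surface tissue factor protein level read by ELISA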
[12] = read-out: Interferon-gamma inducible Protein 10 (IP10), CXCL10 (gene 3627); test: BSK_hDFCGF_IP10: BioMAP Diversity Plus: hDFCGF Assay for Interferon-gamma inducible Protein 10 (IP10) Biomarker Activity (AID 2283053); details: primary human foreskin fibroblasts; actives raise or lower the signal
Procedure, shortened: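 Chemical-treated human skin fibroblasts (primary) were sampled at 24 h for IP-10 by ELISA. Both increases and decreases relative to DMSO were scored.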

[13] = read-out: Urokinase-type plasminogen activator receptor (uPAR), PLAUR (gene 5329); test: BSK_CASM3C_uPAR: BioMAP Diversity Plus: CASM3C Assay for Urokinase-type plasminogen activator receptor (uPAR) Biomarker Activity (AID 2283054); details: primary human coronary artery smooth muscle cells; actives raise or lower the signal;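 further: cell-surface uPAR protein level quantified by ELISA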
[14] = read-out: Vascular cell adhesion molecule 1 (VCAM1), VCAM1 (gene 7412); test: BSK_CASM3C_VCAM1: BioMAP Diversity Plus: CASM3C Assay for Vascular cell adhesion molecule 1 (VCAM1) Biomarker Activity (AID 2283055); details: primary human coronary artery smooth muscle cells; actives raise or lower the signal;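 further: VCAM-1 protein level quantified by ELISA on the cells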
[15] = read-out: Collagen III, COL3A1 (gene 1281); test: BSK_hDFCGF_CollagenIII: BioMAP Diversity Plus: hDFCGF Assay for Collagen III Biomarker Activity (AID 2283056); details: primary human foreskin fibroblasts; actives raise or lower the signal
Procedure, shortened: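 ELISA readout of Collagen III in human dermal (foreskin) fibroblasts, taken 24 h post-treatment. Gain or loss relative to DMSO vehicle fitted in both directions.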

[16] = read-out: Epidermal growth factor receptor (EGFR), EGFR (gene 1956); test: BSK_hDFCGF_EGFR: BioMAP Diversity Plus: hDFCGF Assay for Epidermal growth factor receptor (EGFR) Biomarker Activity (AID 2283057); details: primary human foreskin fibroblasts; actives raise or lower the signal
Procedure, shortened: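 Cell-based multiplexed assay in primary human foreskin fibroblasts. EGFR is read by ELISA 24 h after treatment and compared with DMSO controls.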

[17] = read-out: Interleukin-8 (IL8), CXCL8 (gene 3576); test: BSK_hDFCGF_IL8: BioMAP Diversity Plus: hDFCGF Assay for Interleukin-8 (IL8) Biomarker Activity (AID 2283058); details: primary human foreskin fibroblasts; actives raise or lower the signal
Procedure, shortened: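 IL-8 levels read by ELISA at 24 hours after dosing human skin fibroblast cultures. Parallel SRB staining assessed overt cytotoxicity, and gain or loss of signal was fitted against DMSO control.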

[18] = BSK_hDFCGF_Proliferation: Cell Proliferation Assessment in the BioMAP Diversity Plus: hDFCGF Assay (AID 2283059); details: primary human foreskin fibroblasts;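 further: curves fitted for both rise and fall of signal versus DMSO baseline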
Procedure, shortened: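 Steps: dose primary human dermal fibroblasts (foreskin); […] fix in 10% TCA; stain with 0.1% SRB; read 560 nm; fit gain or loss of signal against DMSO.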

[19] = read-out: Macrophage colony-stimulating factor (MCSF), CSF1 (gene 1435); test: BSK_hDFCGF_MCSF: BioMAP Diversity Plus: hDFCGF Assay for Macrophage colony-stimulating factor (MCSF) Biomarker Activity (AID 2283060); details: primary human foreskin fibroblasts; actives raise or lower the signal
Procedure, shortened: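 M-CSF levels read by ELISA at 24 h post-dosing in human skin fibroblasts. Parallel cultures stained with SRB assessed cytotoxicity at the same time point; response fitted in both directions against the DMSO baseline.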

[20] = BSK_hDFCGF_SRB: Viability Assessment in the BioMAP Diversity Plus: hDFCGF Assay (AID 2283061); details: primary human foreskin fibroblasts;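 further: cells exposed to compound for 24 h before the read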
Procedure, shortened: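 Viability was read as total protein: after 10% TCA fixation, wells were stained with 0.1% sulforhodamine B and read at 560 nm. Primary human foreskin fibroblasts were dosed for 24 h, with bidirectional fitting versus DMSO.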

Measured: AC50

Cc1oc(-c2ccccc2)nc1CCOc1ccc(C[C@H](Nc2ccccc2C(=O)c2ccccc2)C(=O)O)cc1
inactive: [1] | [7] | [8] | [10] | [11]
active: [2] 34.6 µM | [3] 30.8 µM | [4] 4.87 µM | [5] 32.4 µM | [6] 31.8 µM | [9] 32.3 µM | [12] 3.35 µM | [13] 31.2 µM | [14] 32.8 µM | [15] 3.34 µM | [16] 1.85 µM | [17] 7.44 µM | [18] 1.81 µM | [19] 3.14 µM | [20] 2.42 µM

FC(F)(I)C(F)(F)C(F)(F)C(F)(F)C(F)(F)C(F)(F)I
active: [1] 30 µM [middle of 5 runs] | [3] 25.9 µM [middle of 5 runs] | [4] 22 µM [middle of 5 runs] | [5] 21.6 µM [middle of 5 runs] | [6] 13.6 µM [middle of 5 runs] | [7] 29.7 µM [middle of 5 runs] | [8] 17 µM [middle of 5 runs] | [9] 23.3 µM [middle of 5 runs] | [10] 17.8 µM and 50.8 µM and 7.99 µM | [11] 23.7 µM and 16.2 µM and 30 µM | [12] 5.72 µM [middle of 5 runs] | [13] 23.7 µM [middle of 5 runs] | [14] 19.8 µM [middle of 5 runs] | [15] 4.16 µM [middle of 5 runs] | [17] 7.02 µM [middle of 5 runs] | [18] 2.06 µM [middle of 5 runs] | [19] 4.77 µM [middle of 5 runs] | [20] 5.33 µM [middle of 5 runs]
inactive: [10] | [11] | [16]

CN1CCC[C@H]1c1cccnc1
inactive: all assays above

O=[N+]([O-])c1ccc(O)cc1
inactive: all assays above

CCCCOCCO
inactive: all assays above

Oc1cccc(O)c1
inactive: all assays above

CC#C[C@]1(O)CC[C@H]2[C@@H]3CCC4=CC(=O)CCC4=C3[C@@H](c3ccc(N(C)C)cc3)C[C@@]21C
active: [1] 5.69 µM | [6] 31.1 µM | [9] 31.8 µM | [13] 30.6 µM | [15] 12.9 µM | [18] 26.6 µM | [20] 20 µM
inactive: all other assays above

NC(=O)N1C(=O)C(C(=O)c2cc(Cl)cs2)c2cc(F)c(Cl)cc21 (stereo unspecified)
active: [2] 14.1 µM | [5] 7.46 µM | [6] 27.4 µM | [9] 23.8 µM | [12] 5.92 µM | [13] 27.3 µM | [14] 5.41 µM | [15] 4.54 µM | [17] 16.6 µM | [18] 1.54 µM | [19] 2.1 µM | [20] 5.47 µM
inactive: [1] | [3] | [4] | [7] | [8] | [10] | [11] | [16]

CCCCCCCCC(=O)O
inactive: all assays above

CC(O)CO (stereo unspecified)
inactive: all assays above
